Measured values taken from PubChem BioAssay (Tox21).
Records with an inconclusive call do not appear. A call without a number means that no potency is given here. Activity calls are given as the source filed them. Unless noted, calls follow the shape of the dose curve; as a rule, active = well fitted curve in the direction sought with a large enough effect in the repeat runs; inconclusive = weak or mixed curves; inactive = no such curve, though single readings can be large; an effect the other way counts as inactive or inconclusive.

Tests used:
[1] = qHTS assay to identify small molecule antagonists of the estrogen related receptor (ERR) signaling pathway from Tox21 library - cell viability counter screen (AID 1224834); also: nearly all actives have a fitted effect of over 30% in size
Summary of the method: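 Multiplexed viability counter screen in ERR cells: 17.5 h compound exposure at 37 C, CellTiter-Fluor added, 30 min at 37 C/5% CO2, fluorescence read.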

[2] = biological target: Luciferin 4-monooxygenase (Photinus pyralis) (UniProt P08659); assay: qHTS assay to identify small molecule inhibitors of firefly luciferase (AID 1224835); also: nearly all actives have a fitted effect of over 25% in size; also: potency is read from the fitted curve at half-maximal effect
Chain of Luciferin 4-monooxygenase (Photinus pyralis) (P08659 whole entry, looked up): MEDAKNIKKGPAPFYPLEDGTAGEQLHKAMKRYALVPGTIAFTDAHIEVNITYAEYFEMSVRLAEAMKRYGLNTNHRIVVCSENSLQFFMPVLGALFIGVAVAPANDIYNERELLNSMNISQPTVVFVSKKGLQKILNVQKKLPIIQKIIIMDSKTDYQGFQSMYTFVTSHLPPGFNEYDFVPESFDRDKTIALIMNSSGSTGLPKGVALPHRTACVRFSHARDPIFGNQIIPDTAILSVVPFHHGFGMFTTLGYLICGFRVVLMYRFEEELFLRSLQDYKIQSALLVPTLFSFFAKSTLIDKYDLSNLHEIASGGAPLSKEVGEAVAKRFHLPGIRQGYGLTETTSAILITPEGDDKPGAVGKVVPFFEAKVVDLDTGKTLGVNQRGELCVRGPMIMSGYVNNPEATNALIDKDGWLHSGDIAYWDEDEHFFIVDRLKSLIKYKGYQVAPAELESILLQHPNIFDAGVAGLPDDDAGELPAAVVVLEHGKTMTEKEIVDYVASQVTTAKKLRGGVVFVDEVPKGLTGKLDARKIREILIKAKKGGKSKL
Summary of the method: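 Biochemical qHTS: compounds run as interplate titrations against purified firefly enzyme, with D-luciferin and ATP each at its KM concentration. Light output recorded by CCD imaging.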

[3] = qHTS assay to identify small molecule agonists of the constitutive androstane receptor (CAR) signaling pathway - cell viability counter screen (AID 1224836); also: series mostly up to about 92 µM; nearly all actives have a fitted effect of over 45% in size
Summary of the method: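 HepG2-CYP2B6-hCAR, 2500 cells/well, 4 h pre-incubation; cpd 15 conc + PK11195 0.75 uM final; 23 h, 37 C/5% CO2; CellTiter-Fluor, fluorescence.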

[4] = qHTS assay to identify small molecule antagonists of the constitutive androstane receptor (CAR) signaling pathway - cell viability counter screen (AID 1224837); also: series mostly up to about 92 µM; nearly all actives have a fitted effect of over 45% in size
Summary of the method: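 Read-out: CellTiter-Fluor fluorescence after 23 hr at 37 C/5% CO2. Cells: HepG2 double-stable for hCAR and CYP2B6-2.2kb. Compounds tested at 15 concentrations in the presence of CITCO, final concentration 50 nM.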

[5] = biological target: Nuclear receptor subfamily 1 group I member 3 (Homo sapiens) (UniProt Q14994); assay: qHTS assay to identify small molecule antagonists of the constitutive androstane receptor (CAR) signaling pathway (AID 1224838);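 also: HepG2 cells stably expressing hCAR with CYP2B6 luciferase reporter stimulated by CITCO; nearly all actives have a fitted effect of over 40% in size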
Chain of Nuclear receptor subfamily 1 group I member 3 (Homo sapiens) (Q14994 whole entry, looked up): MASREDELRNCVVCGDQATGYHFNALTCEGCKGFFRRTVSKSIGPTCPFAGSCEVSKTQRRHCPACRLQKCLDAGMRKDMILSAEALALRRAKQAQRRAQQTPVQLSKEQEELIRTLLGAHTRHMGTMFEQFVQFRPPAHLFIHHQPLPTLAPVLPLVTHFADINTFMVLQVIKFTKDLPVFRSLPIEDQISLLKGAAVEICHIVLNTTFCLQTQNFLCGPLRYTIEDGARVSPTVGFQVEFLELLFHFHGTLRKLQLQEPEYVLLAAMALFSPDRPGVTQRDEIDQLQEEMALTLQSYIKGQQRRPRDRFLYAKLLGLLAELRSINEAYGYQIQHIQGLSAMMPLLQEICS
Summary of the method: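 Read-out: ONE-Glo luciferase luminescence after 30 min at room temperature. HepG2-CYP2B6-hCAR double-stable cells, compounds in 15-point titration plus 50 nM CITCO final, 24 h at 37 C/5% CO2.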

[6] = biological target: Nuclear receptor subfamily 1 group I member 3 (Homo sapiens) (UniProt Q14994); assay: qHTS assay to identify small molecule agonists of the constitutive androstane receptor (CAR) signaling pathway (AID 1224839); also: nearly all actives have a fitted effect of over 15% in size; also: potency is read from the fitted curve at half-maximal effect
Summary of the method: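 HepG2-CYP2B6-hCAR cells, 2500/well, 4 h pre-incubation; compounds 15 conc.; PK11195 0.75 uM final; 24 h, 37 C/5% CO2; ONE-Glo luciferase read.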

[7] = qHTS assay to identify small molecule antagonists of the estrogen related receptor signaling pathway with the pleiotropic PPARgamma coactivator (PGC) from Tox21 10K library - cell viability counter screen (AID 1224840; active = well fitted cell-killing curve with a large enough effect in the repeat runs, not every such curve was filed as active; also: nearly all actives have a fitted effect of over 40% in size)
Summary of the method: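 Fluorescence read-out of CellTiter-Fluor viability reagent, added after cells had been exposed to compound in DMSO for 17.5 h at 37 C; 30 min development at 37 C/5% CO2. Cells: PGC/ERR line, 2,000/well.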

[8] = qHTS assay to identify small molecule agonists of the estrogen related receptor signaling pathway with the pleiotropic PPARgamma coactivator (PGC) (AID 1224823)
Summary of the method: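 In this quantitative high-throughput screen, an 18 h, 37 C treatment of PGC/ERR cells with compounds in DMSO preceded a One-Glo luminescence read taken after 30 min at room temperature.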

[9] = qHTS assay to identify small molecule antagonists of the estrogen related receptor signaling pathway with the pleiotropic PPARgamma coactivator (PGC) from Tox21 10K library (AID 1224841; call rule not given here; also: series mostly up to about 92 µM; actives are mostly falling curves and most rising ones were filed inactive; nearly all actives have a fitted effect of over 50% in size)
Summary of the method: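 Luminescence read-out (One-Glo luciferase reagent, 30 min at room temperature) from PGC/ERR cells exposed to DMSO-dissolved test compounds for 18 h at 37 C; cells, 2,000 per well, had been preincubated 6 h before compound transfer.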

[10] = qHTS assay to identify small molecule agonists of the estrogen related receptor signaling pathway with the pleiotropic PPARgamma coactivator (PGC) from Tox21 10K library (AID 1224842); also: nearly all actives have a fitted effect of over 15% in size
Summary of the method: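 PGC/ERR reporter cell line, 2,000 cells per well, incubated 6 h at 37 C before 23 nL compound in DMSO was added. After 18 h at 37 C, One-Glo luminescence read following 30 min at room temperature.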

CCC(Br)(CC)C(=O)NC(N)=O
Potency [1]: inactive
Potency [2]: inactive
Potency [3]: inactive
Potency [4]: inactive
Potency [5]: inactive
Potency [6]: inactive

Cn1cc[n+](C)c1 (tested in a mixture with another compound)
Potency [1]: inactive
Potency [2]: inactive
Potency [3]: inactive
Potency [4]: inactive
Potency [5]: inactive
Potency [6]: inactive
Potency [7]: inactive

Nc1nc(N)nc(N)n1
Potency [1]: inactive
Potency [2]: inactive
Potency [3]: inactive
Potency [4]: inactive
Potency [5]: inactive
Potency [6]: inactive

CN(C)c1ccc(N(C)C)cc1
Potency [1]: inactive
Potency [2]: 63.5 µM (active)
Potency [3]: inactive
Potency [4]: inactive
Potency [5]: inactive
Potency [6]: 61.3 µM (active)
Potency [7]: inactive

BrCC(Br)C1CCC(Br)C(Br)C1 (stereo unspecified)
Potency [1]: inactive
Potency [2]: inactive
Potency [3]: inactive
Potency [4]: inactive

Cc1c(F)c(F)c(COC(=O)C2C(/C=C(\Cl)C(F)(F)F)C2(C)C)c(F)c1F (stereo unspecified)
Potency [1]: inactive
Potency [2]: inactive
Potency [3]: inactive
Potency [4]: inactive

CCN(C)N=O
Potency [1]: inactive
Potency [2]: inactive
Potency [3]: inactive
Potency [4]: inactive
Potency [5]: inactive
Potency [6]: inactive
Potency [7]: inactive

C=CC(=O)NCNC(=O)C=C
outcome [8]: inactive
Potency [1]: inactive
Potency [3]: inactive
Potency [4]: inactive
Potency [6]: inactive
Potency [7]: inactive
Potency [9]: inactive

CC(O)(CS(=O)(=O)c1ccc(F)cc1)C(=O)Nc1ccc(C#N)c(C(F)(F)F)c1 (stereo unspecified)
outcome [8]: inactive
Potency [1]: inactive
Potency [2]: inactive
Potency [3]: inactive
Potency [4]: inactive
Potency [6]: inactive
Potency [7]: inactive
Potency [10]: inactive

O=NN1CCNCC1
Potency [1]: inactive
Potency [2]: inactive
Potency [3]: inactive
Potency [4]: inactive
Potency [5]: inactive
Potency [6]: inactive
Potency [7]: inactive

c1ccc(CN2CCNCC2)cc1
Potency [1]: inactive
Potency [2]: inactive
Potency [3]: inactive
Potency [4]: inactive
Potency [5]: inactive
Potency [6]: inactive
Potency [7]: inactive

C=CC(=O)OC(C)(C)C
Potency [1]: inactive
Potency [2]: inactive
Potency [3]: inactive
Potency [4]: inactive
Potency [5]: inactive
Potency [6]: inactive

O=C(O)c1ccccc1C(=O)Nc1cccc2ccccc12
Potency [1]: inactive
Potency [2]: inactive
Potency [3]: inactive
Potency [4]: inactive
Potency [5]: inactive
Potency [6]: 30.6 µM (active)
Potency [7]: inactive

CCCCC(CC)COP(=O)(Oc1ccccc1)Oc1ccccc1 (stereo unspecified)
Potency [1]: inactive
Potency [2]: inactive
Potency [3]: inactive
Potency [4]: inactive
Potency [5]: inactive
Potency [6]: 27.3 µM (active)

CCCCOC(=O)c1ccccc1C(=O)OCc1ccccc1
outcome [8]: inactive
Potency [1]: inactive
Potency [2]: inactive
Potency [3]: inactive
Potency [4]: inactive
Potency [5]: inactive
Potency [6]: 54.5 µM (active)
Potency [7]: inactive
Potency [10]: inactive

COCCOCCO
outcome [8]: inactive
Potency [1]: inactive
Potency [2]: inactive
Potency [3]: inactive
Potency [4]: inactive
Potency [5]: inactive
Potency [6]: inactive
Potency [7]: inactive
Potency [10]: inactive

O=S(=O)(Cl)c1ccccc1
Potency [1]: inactive
Potency [2]: inactive
Potency [3]: inactive
Potency [4]: inactive
Potency [5]: inactive
Potency [6]: inactive
Potency [7]: inactive

CC(C)=CCOc1c2occc2cc2ccc(=O)oc12
outcome [8]: inactive
Potency [1]: inactive
Potency [3]: inactive
Potency [4]: inactive
Potency [5]: inactive
Potency [6]: 10.6 µM (active)
Potency [7]: inactive
Potency [10]: inactive

CC(=O)[C@H]1CC[C@H]2[C@@H]3CC[C@H]4C[C@](C)(O)CC[C@]4(C)[C@H]3CC[C@]12C
outcome [8]: inactive
Potency [1]: inactive
Potency [2]: inactive
Potency [3]: inactive
Potency [4]: inactive
Potency [5]: inactive
Potency [6]: inactive
Potency [7]: inactive
Potency [9]: inactive
Potency [10]: inactive

Clc1cc(Cl)c(Cl)c(Cl)c1
Potency [1]: inactive
Potency [2]: inactive
Potency [3]: inactive
Potency [4]: inactive
Potency [5]: inactive
Potency [6]: inactive

OCCCBr
outcome [8]: inactive
Potency [1]: inactive
Potency [3]: inactive
Potency [4]: inactive
Potency [5]: inactive
Potency [6]: inactive
Potency [7]: inactive
Potency [10]: inactive

CNC(C)Cc1ccccc1OC (stereo unspecified)
Potency [1]: inactive
Potency [2]: inactive
Potency [3]: inactive
Potency [4]: inactive
Potency [5]: inactive
Potency [6]: inactive
Potency [7]: inactive

CCOC(=O)CBr
Potency [1]: inactive
Potency [2]: inactive
Potency [3]: inactive
Potency [4]: inactive
Potency [5]: inactive
Potency [6]: inactive
Potency [7]: inactive

O=S(=O)(O)C(F)(F)C(F)(F)C(F)(F)C(F)(F)F
outcome [8]: inactive
Potency [1]: inactive
Potency [2]: inactive
Potency [3]: inactive
Potency [4]: inactive
Potency [6]: 32.5 µM (active)
Potency [7]: inactive
Potency [10]: inactive

C[C@]12CC[C@H]3[C@@H](CCC4=CC(=O)CC[C@@H]43)[C@@H]1CC[C@@H]2OC(=O)CCC1CCCCC1
Potency [1]: inactive
Potency [2]: inactive
Potency [3]: inactive
Potency [4]: inactive
Potency [5]: inactive
Potency [6]: inactive

c1ccc(C2CC2)c(OCC2=NCCN2)c1
outcome [8]: inactive
Potency [1]: inactive
Potency [2]: inactive
Potency [4]: inactive
Potency [7]: inactive
Potency [9]: inactive
Potency [10]: inactive

NNC(=O)c1cccnc1
Potency [1]: inactive
Potency [2]: inactive
Potency [3]: inactive
Potency [4]: inactive
Potency [5]: inactive

O=C(CBr)OCc1ccccc1
Potency [1]: inactive
Potency [2]: inactive
Potency [3]: inactive
Potency [4]: inactive
Potency [5]: inactive
Potency [6]: inactive
Potency [7]: inactive

COc1c(C(C)(C)C)cc([N+](=O)[O-])c(C)c1[N+](=O)[O-]
Potency [1]: inactive
Potency [2]: inactive
Potency [3]: inactive
Potency [4]: inactive
Potency [5]: inactive
Potency [6]: 24.1 µM (active)

c1cc2ccc3cccc4ccc(c1)c2c34
outcome [8]: inactive
Potency [3]: inactive
Potency [4]: inactive
Potency [5]: inactive
Potency [6]: 36 µM (active)
Potency [7]: inactive
Potency [9]: inactive
